Screens deposited in PubChem BioAssay by National Center for Advancing Translational Sciences (NCATS).
In the library only some 7.4% were active in any assay of this set; here they are far more common.
TSHR agonist = agonists of human thyroid stimulating hormone receptor; HEK293-CNG-TSHR cells (CNG channel as cAMP sensor), membrane potential dye, cAMP; Potency, µM (highest dose often 57.1 µM), inactives show at the highest dose activation, usual class: activators; actives 0.48% (n = 73,000); active = well fitted activation curve with a large enough effect in the main read-out, with a control signal flat, not every such curve was filed as active; inconclusive = small, poorly fitted or top-dose-only effect, or a change in a side signal; inactive = no such curve, though single readings can be large or run the other way; % of control where 0% means no effect;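 also: the control signal comes from parental cells without the receptor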
Target sequence (P16473 whole entry, looked up): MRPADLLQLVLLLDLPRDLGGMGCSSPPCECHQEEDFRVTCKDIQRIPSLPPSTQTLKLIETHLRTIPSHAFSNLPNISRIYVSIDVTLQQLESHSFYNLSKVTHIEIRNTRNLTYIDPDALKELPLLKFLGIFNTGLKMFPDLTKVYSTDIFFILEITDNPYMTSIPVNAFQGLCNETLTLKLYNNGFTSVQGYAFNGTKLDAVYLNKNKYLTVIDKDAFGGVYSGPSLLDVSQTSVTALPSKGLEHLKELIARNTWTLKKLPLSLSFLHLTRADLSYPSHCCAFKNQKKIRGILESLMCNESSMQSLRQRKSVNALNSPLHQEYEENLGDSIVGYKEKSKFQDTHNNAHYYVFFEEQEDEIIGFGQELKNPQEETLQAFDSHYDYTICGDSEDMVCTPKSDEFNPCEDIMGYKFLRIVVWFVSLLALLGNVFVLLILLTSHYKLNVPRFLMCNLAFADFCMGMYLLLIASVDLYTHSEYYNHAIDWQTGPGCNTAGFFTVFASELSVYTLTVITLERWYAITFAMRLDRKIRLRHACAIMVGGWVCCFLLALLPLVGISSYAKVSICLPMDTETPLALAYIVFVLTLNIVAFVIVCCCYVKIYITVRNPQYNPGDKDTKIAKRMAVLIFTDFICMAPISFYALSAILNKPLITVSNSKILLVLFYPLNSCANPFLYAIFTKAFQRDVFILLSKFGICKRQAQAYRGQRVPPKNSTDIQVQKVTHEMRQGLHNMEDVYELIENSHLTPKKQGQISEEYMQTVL
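HEK 293 cells stably expressing TSHR and a modified CNG channel, with CNG-only parental cells as counterscreen, were preloaded 60 min at room temperature with membrane potential dye containing 100 uM RO 20-1724. Compound exposure was 30 min, and depolarization was read as fluorescence at 590 nm.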
Tau filament bind = binders of human tau filaments | Potency, µM (series often up to 57.1 µM), without a hit: at the top dose activity change, negative = inhibition | recombinant tau filaments, thioflavin S fluorescence, 15 h; filaments grown with octadecylsulfate alongside compound | AID 596 | actives 2% (n = 71,000) | P10636;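 also: % is scaled to controls: 0 for no effect and ±100 for the full control effect; actives lower thioflavin S fluorescence by blocking filaments or displacing dye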
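Thioflavine S fluorescence (ex 450, em 510 nm) reports filaments formed from 1 uM human tau plus 30 uM ODS over 15 h at 37 C (10 mM HEPES pH 7.4, 100 mM NaCl, 5 mM DTT); compounds displacing dye or blocking filaments lower signal.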
CRE-bla Fsk = modulators of forskolin-stimulated CRE signaling in CHO cells; CHO CRE-bla reporter (cAMP response element driving beta-lactamase), forskolin EC10, beta-lactamase ratio; Potency, µM (top dose mostly 38.2 µM), for inactives: at the highest dose activity change, negative = inhibition, actives largely listed as activators; actives 2.5% (n = 71,000); active = well fitted activation curve with a large enough effect in the signal ratio, with a control signal flat, not every such curve was filed as active; inconclusive = small, poorly fitted or top-dose-only effect, or effect the other way, or a change in a side signal; the % refers to the signal ratio; also: % of control where 0% means no effect
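Forskolin analogue NKH 477 at EC10 stimulated CRE-driven beta-lactamase in CHO cells alongside compound dilution series. Beta-lactamase was measured with CCF4, excitation 405 nm, emission ratio 460/530 nm.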
HEK293 cAMP ctrl = parental HEK293 cAMP activation (counter-screen). Potency, µM (titrated, usually from 57.1 µM), without a hit: top-dose activation, most hits filed as activators. actives 2.5% (n = 73,000). parental HEK293 CNG cAMP sensor, membrane potential fluorescence; also: % of control where 0% means no effect; nearly all actives have a fitted effect of over 55% in size
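Parental HEK 293 cells stably expressing a modified CNG channel (no TSHR) report cAMP rise as membrane depolarization. Membrane potential dye with 100 uM RO 20-1724 was loaded for 60 min at room temperature, then compound added for 30 min; fluorescence read at 590 nm.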
ERK AVP inh = blocks ERK signaling stimulated by vasopressin; actives 0.99% (n = 72,000); AID 995; Potency, µM (top dose mostly 57.5 µM), inactives show at the highest dose activity, negative = inhibition, actives largely listed as inhibitors; HEK293-V1b, vasopressin-stimulated pERK AlphaScreen; also: % is scaled to controls: 0 for no effect and ±100 for the full control effect; nearly all actives have a fitted effect of over 55% in size
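Overnight-seeded V1b-HEK293 cells in 1% FBS got compound, then vasopressin (25 nM final, 5 min, 37C), then lysis buffer. AlphaScreen detection of phospho-ERK; activity normalized to basal and full-stimulation controls.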
* marks the source's active call; other numbers are inactive results; [ ] = another dose, or the depositor's remark. Unless noted, calls follow the shape of the dose curve; as a rule, active = well fitted curve in the direction sought with a large enough effect; inconclusive = small, poorly fitted or top-dose-only effect, or another doubt; inactive = no such curve, though single readings can be large; an effect the other way counts as inactive or inconclusive. Potency is read from the fitted curve at half-maximal effect.

What do the screens show for `COc1cc(N=Nc2cccc(S(N)(=O)=O)c2)c2ccccc2c1N`?
TSHR agonist: -6%[11.4 µM]; Tau filament bind: 1.6µM*; CRE-bla Fsk: 2%[7.6 µM]; HEK293 cAMP ctrl: -11%[11.4 µM]; ERK AVP inh: 17%[11.5 µM]

How did COc1cccc(C2c3c(oc4cc(C)c(C)cc4c3=O)C(=O)N2CCCN(C)C)c1 (configuration not stated) do in these assays?
TSHR agonist: 7%; Tau filament bind: -29%; CRE-bla Fsk: 0%; HEK293 cAMP ctrl: -2%; ERK AVP inh: -14%

Results for N#Cc1c(-c2ccco2)cc(C2CC2)nc1SCC(=O)c1ccccc1 ?
TSHR agonist: inconclusive; Tau filament bind: 44%; CRE-bla Fsk: 3%; HEK293 cAMP ctrl: inconclusive; ERK AVP inh: 8%

Results for O=C(O)[C@@H]1CS[C@@]2(CCCN(Cc3ccccc3)C2)N1 ?
TSHR agonist: 0%[11.4 µM]; Tau filament bind: 4%[11.4 µM]; CRE-bla Fsk: 10%[7.6 µM]; HEK293 cAMP ctrl: -4%[11.4 µM]; ERK AVP inh: 9%[11.5 µM]

Results for CC1=C(C(=O)Nc2cc(-c3cccc(F)c3)[nH]n2)C2(CCCCC2)OC1=O ?
TSHR agonist: -6%; Tau filament bind: 13µM*; CRE-bla Fsk: -18%; HEK293 cAMP ctrl: 4%; ERK AVP inh: -21%

What do the screens show for `Cc1ccc(-c2nnc3n2N=C(c2ccc(Br)cc2)CS3)cc1`?
TSHR agonist: 11%; Tau filament bind: inactive; CRE-bla Fsk: 10µM*; HEK293 cAMP ctrl: 15%; ERK AVP inh: -15%

How did CCN1c2ccccc2-c2nc3ccccc3n2C1c1cccnc1 (configuration not stated) do in these assays?
TSHR agonist: inconclusive; Tau filament bind: 54%; CRE-bla Fsk: inconclusive; HEK293 cAMP ctrl: 32µM*; ERK AVP inh: 4%

How did Nc1ncnc2c1nc(Br)n2[C@@H]1O[C@H]2COP(=O)(O)O[C@@H]2[C@H]1O do in these assays?
TSHR agonist: inconclusive; Tau filament bind: -5%; CRE-bla Fsk: inconclusive; HEK293 cAMP ctrl: inconclusive; ERK AVP inh: 6%

How did CN(C)CCSc1nnc2sc3ccccc3n12 do in these assays?
TSHR agonist: 5%; Tau filament bind: 6%; CRE-bla Fsk: 5%; HEK293 cAMP ctrl: 1%; ERK AVP inh: 16%

How did CCOC(=O)c1cc2sccc2n1CC(=O)N1CCCc2ccccc21 do in these assays?
TSHR agonist: inconclusive; Tau filament bind: 3%; CRE-bla Fsk: -2%; HEK293 cAMP ctrl: inconclusive; ERK AVP inh: 1%

Results for CCCc1ccc2c(N)c(C#N)sc2n1 ?
TSHR agonist: 6%; Tau filament bind: -5%; CRE-bla Fsk: 10µM*; HEK293 cAMP ctrl: -5%; ERK AVP inh: -25%

What do the screens show for `CCOC(=O)C1=C(C)NC(=O)NC1C1CC=CCC1` (configuration not stated)?
TSHR agonist: -13%; Tau filament bind: 0%; CRE-bla Fsk: -3%; HEK293 cAMP ctrl: 5%; ERK AVP inh: -1%

What do the screens show for `CCC1=C(OC(=O)N(CC)CC)N2C(=O)OC(=NCCOC)[C@]2(C)[C@H]2C1=CC[C@H]1C(=O)N(C)C(=O)[C@H]12`?
ERK AVP inh: -8%

What do the screens show for `CCn1c(=O)n(CC(=O)NC2CCCC(C)C2C)c(=O)c2ccccc21` (configuration not stated)?
TSHR agonist: inconclusive; Tau filament bind: -4%; CRE-bla Fsk: -6%; HEK293 cAMP ctrl: 25µM*; ERK AVP inh: -11%

How did Cc1nc(NCCCn2ccnc2)c2oc3ccccc3c2n1 do in these assays?
TSHR agonist: 9%; Tau filament bind: 11%; CRE-bla Fsk: 13µM*; HEK293 cAMP ctrl: 12%; ERK AVP inh: inconclusive

What do the screens show for `COc1cccc(Nc2cc(C)nc3nc(C)nn23)c1`?
TSHR agonist: 1%; Tau filament bind: 0%; CRE-bla Fsk: 13µM*; HEK293 cAMP ctrl: 7%; ERK AVP inh: -15%

How did Cc1nnc(SCC2=C(C(=O)O)N3C(=O)[C@@H](NC(=O)Cn4cnnn4)[C@@H]3SC2)s1 do in these assays?
TSHR agonist: -7%[25.6 µM]; Tau filament bind: 2%[25.6 µM]; CRE-bla Fsk: -5%[17.1 µM]; HEK293 cAMP ctrl: -2%[25.6 µM]; ERK AVP inh: 16%[25.7 µM]

What do the screens show for `Cn1c(C(=O)NCC2CCCO2)cc2c(=O)n3ccccc3nc21` (configuration not stated)?
TSHR agonist: -5%; Tau filament bind: 8%; CRE-bla Fsk: 2.5µM*; HEK293 cAMP ctrl: 4%; ERK AVP inh: 8%

How did CCOC(=O)c1cc(NC(=O)NCc2ccco2)c(C)nc1C do in these assays?
TSHR agonist: 10µM*; Tau filament bind: -6%; CRE-bla Fsk: inconclusive; HEK293 cAMP ctrl: -7%[2.29 µM]; ERK AVP inh: -10%

What do the screens show for `Cc1ccc2oc(-c3cccc(NC(=O)C4CCCO4)c3)nc2c1` (configuration not stated)?
TSHR agonist: 4%; Tau filament bind: 6%; CRE-bla Fsk: 15%; HEK293 cAMP ctrl: 23%; ERK AVP inh: -22%

How did CCOc1ccccc1NC(=O)CSc1nc2c(c(=O)n1C)SC(C)C2 (configuration not stated) do in these assays?
TSHR agonist: inconclusive; Tau filament bind: 3%; CRE-bla Fsk: 5%; HEK293 cAMP ctrl: 32µM*

What do the screens show for `NC(=O)C1(N2CCCCC2)CCN(c2nc(-c3ccccc3)cs2)CC1`?
TSHR agonist: 5%; Tau filament bind: -17%; CRE-bla Fsk: 5%; HEK293 cAMP ctrl: 3%; ERK AVP inh: 13%

How did CC(C)C[C@H](N)C(=O)O do in these assays?
TSHR agonist: -3%[11.4 µM]; Tau filament bind: 4%[11.4 µM]; CRE-bla Fsk: -10%[7.6 µM]; HEK293 cAMP ctrl: 28%[11.4 µM]; ERK AVP inh: 5%[11.5 µM]

What do the screens show for `Cn1c([N+](=O)[O-])cnc1CN1CCN(CCO)CC1`?
TSHR agonist: 1%[11.4 µM]; Tau filament bind: -8%[11.4 µM]; CRE-bla Fsk: 7%[7.6 µM]; HEK293 cAMP ctrl: 1%[11.4 µM]; ERK AVP inh: 7%[11.5 µM]

Results for CCOC(=O)c1ccccc1NC(=O)CSc1nc2ccccc2o1 ?
TSHR agonist: inconclusive; Tau filament bind: -1%; CRE-bla Fsk: inconclusive; HEK293 cAMP ctrl: 25µM*; ERK AVP inh: -10%

How did COC(=O)c1c(-c2cccnc2)csc1NC(=O)c1cc(C)on1 do in these assays?
TSHR agonist: -3%; Tau filament bind: 2%; CRE-bla Fsk: 2.5µM*; HEK293 cAMP ctrl: 0%; ERK AVP inh: -15%

What do the screens show for `COc1ccc(CNC(=O)c2cc(-c3cccc(OC)c3)on2)cc1`?
TSHR agonist: 21%; Tau filament bind: 273%; CRE-bla Fsk: -5%; HEK293 cAMP ctrl: 26%; ERK AVP inh: -7%

What do the screens show for `O=C1COc2ccc(C(=O)CSc3nnc(-c4cccs4)n3Cc3ccccc3)cc2N1`?
Tau filament bind: 118%; CRE-bla Fsk: -4%; HEK293 cAMP ctrl: 23%; ERK AVP inh: -12%

How did c1ccc(N(c2ccccc2)c2nc(-n3ccnc3)nc(-n3ccnc3)n2)cc1 do in these assays?
TSHR agonist: inconclusive; Tau filament bind: 129%; CRE-bla Fsk: 18%; HEK293 cAMP ctrl: 25µM*; ERK AVP inh: 4%

Results for CCc1nnc(NC(=O)CSc2nnc(-c3ccccc3O)n2-c2ccc(C)cc2)s1 ?
TSHR agonist: inconclusive; Tau filament bind: 112%; CRE-bla Fsk: -2%; HEK293 cAMP ctrl: inconclusive; ERK AVP inh: inconclusive
